# Laboratory results from PubChem BioAssay (Tox21).
# Results filed as inconclusive are left out. A call without a number means that no potency is given here. A number with no mark means an inactive call. Activity calls are given as the source filed them. Calls follow the shape of the dose curve; as a rule, active = well fitted cell-killing curve with a large enough effect in the repeat runs; inconclusive = weak or mixed curves, or effect the other way; inactive = flat fitted curve, though single readings scatter.
# Assay: qHTS assay to identify small molecule agonists of the androgen receptor (AR) signaling pathway in the presence of an antagonist - cell viability counter screen (AID 1259379); also: nearly all actives have a fitted effect of over 25% in size
# Settings: MDA-kb2 viability, CellTiter-Fluor, 16 h; series mostly up to 92.4 µM
# Description: National Center for Advancing Translational Sciences [NCATS]
# NIH Chemical Genomics Center [NCGC]
# U.S. Environmental Protection Agency [EPA]
# National Institutes of Environmental Health Sciences [NIEHS]
# National Toxicology Program [NTP]
# U.S. Food and Drug Administration [FDA]
# Androgen receptor (AR) is an important member of nuclear receptor family. Its signaling plays a critical role in AR-dependent prostate cancer and other androgen related diseases. Considerable attention has been given in the past decades to develop methods to study and screen for the environmental chemicals that have the potential to interfere with metabolic homeostasis, reproduction, developmental and behavioral functions. Therefore AR binding assay for screening against androgen agonists and antagonists can be used to identify potential endocrine disruptors.
# MDA-kb2 cells (from ATCC, deposited by Wilson et al.) are human breast carcinoma cells that were stably transfected with a luciferase reporter gene under control of the MMTV promoter that contains response elements for both androgen receptor (AR) and glucocorticoid receptor (GR). This particular screening for measuring luciferase reporter gene activity using MDA-kb2 cells against Tox21 10K library compounds is a confirmation study on agonist mode screening in the presence of AR-antagonist compound (Nilutamide) at 3.0uM final concentration. The cytotoxicity of the compounds was tested in parallel by measuring the cell viability using CellTiter-Fluor assay system (Promega, Madison, WI) in the same wells.
# Tox21 Assay Protocol Summary:
# MDA-kb2 cells (cells cultured without CO2) were dispensed at 3,000 cells/well in 4uL of culture medium into white wall/solid-bottom 1536-well plates (Corning Life Sciences, Corning, NY) using a Multidrop Combi (Thermo Fisher Scientific Inc., Waltham, MA) dispenser. The assay plates were incubated at 37C and 0% CO2 for 5hr. One uL of 3.0uM (final concentration) Nilutamide or assay buffer was added using two separate tips of Flying Reagent Dispenser (FRD, Aurora Discovery, San Diego, CA). Then 23nL of compounds dissolved in DMSO at 15 concentrations and positive controls were transferred to the assay plates using a Pintool station (Wako, San Diego, CA). The assay plates were incubated at 37C and 0% CO2 for 16 hr. After 15hr incubation at 37C, 1uL/well CellTiter-Fluor reagent (Promega Corporation) was added to each well of the assay plates using FRD. After 1hr incubation at 37C and 0% CO2, the fluorescence signal was measured using a ViewLux plate reader (PerkinElmer, Shelton, CT).
# Potency is read from the fitted curve at half-maximal effect.
Structure (SMILES),Potency,"activity change, negative = cytotoxicity"
C=CCOC(=O)c1ccc(C(=O)OCC=C)c(C(=O)OCC=C)c1,inactive,–
CC(=O)OC(C)c1ccccc1 (stereo not given),inactive,–
CCCCCC(=O)OCC,inactive,–
O=C(/C=C/c1ccccc1)NCCO,inactive,–
COc1ccc(/C=N/NC(=O)c2ccncc2)cc1OC,inactive,–
CCCC(C)CC (stereo not given),inactive,–
CC(C)C(=O)Nc1cccc(C(F)(F)F)c1,inactive,–
Nc1cc(Cl)cc(S(=O)(=O)O)c1O,inactive,–
O=P(O)(O)OCC(O)CO (stereo not given),inactive,–
Nc1c(NC/C=C\COc2cc(CN3CCCCC3)ccn2)c(=O)c1=O,–,-0.565% [at 19 µM]
CC(=O)OCCCc1ccccc1,inactive,–
C=CCOc1c(Br)cc(C(C)(C)c2cc(Br)c(OCC=C)c(Br)c2)cc1Br,inactive,–
N#CCCOCCOCCC#N,inactive,–
COc1cc([N+](=O)[O-])ccc1N,34.4 µM (active),–
CCCCCCCC/C=C\CCCCCCCC(=O)OC[C@@H](O)[C@H]1OC[C@H](O)[C@H]1O,inactive,–
CC(=O)c1ccc2c(c1)CCCC2,inactive,–
C=C(C)[C@@H]1CC[C@@H](C)C[C@@H]1O,inactive,–
O=S(=O)(O)CCO,inactive,–
O=C1OC(=O)c2ccccc21,inactive,–
CC(C)(c1ccc(Oc2ccc3c(c2)C(=O)OC3=O)cc1)c1ccc(Oc2ccc3c(c2)C(=O)OC3=O)cc1,inactive,–

Structure (SMILES),Potency,"activity change, negative = cytotoxicity"
O=c1[nH]c(=O)c2[nH]c(=O)[nH]c2[nH]1,–,-1.23% [at 8.39 µM]
CCOC(=O)OCC/C(SC(=O)OCC)=C(\C)N(C=O)Cc1cnc(C)nc1N,inactive,–
CCCCC(CC)COC(=O)c1ccccc1 (stereo not given),inactive,–
O=C(O)/C=C/c1ccccc1,inactive,–
CCC(C)N (stereo not given),inactive,–
CN[C@@H]1[C@@H](O)[C@@H](O[C@@H]2[C@H](O)[C@H](O[C@H]3OC(CN)=CC[C@H]3N)[C@@H](N)C[C@H]2N)OCC1(C)O (stereo not given in full),inactive,–
NS(=O)(=O)c1cc2c(cc1Cl)NC(C(Cl)Cl)NS2(=O)=O (stereo not given),inactive,–
CCOC(=O)CCc1ccccc1,inactive,–
CO[Si](CCCCl)(OC)OC,inactive,–
C[N+](C)(C)CC(O)CCl (stereo not given),inactive,–
NC(=O)NNC(N)=O,inactive,–
Cn1c(=O)c2c(ncn2CC2OCCO2)n(C)c1=O,inactive,–
COC(/C=C(\C)CCC=C(C)C)OC,inactive,–
CCCCCCCCCCCCCCCC(=O)NCCO,inactive,–
C=C[Si](C)(C)O[Si](C)(C)C=C,inactive,–
O=C1OC(=O)c2cc(Oc3ccc4c(c3)C(=O)OC4=O)ccc21,inactive,–
CC(Cl)COP(=O)(OCC(C)Cl)OCC(C)Cl (stereo not given),inactive,–
CO/N=C(/C(=O)N[C@@H]1C(=O)N2C(C(=O)O)=C(Cn3nnc(C)n3)CS[C@H]12)c1csc(N)n1,inactive,–
CCOC(=O)CCCCCCCCC(=O)OCC,inactive,–
F[Si-2](F)(F)(F)(F)F,inactive,–
